# JMJD2A Tudor = qHTS Assay for Inhibitors of JMJD2A-Tudor Domain | Lysine-specific demethylase 4A (Homo sapiens), O75164 | AlphaScreen JMJD2A-Tudor / H3K4me3 peptide binding | Potency, µM (doses to about 114 µM), inactives show at the highest dose activity change, negative = inhibition, most hits filed as inhibitors | hit rate 4.4% among 390,000 | AID 504339, 2011; also: % is scaled to controls: 0 for no effect and ±100 for the full control effect; nearly all actives have a fitted effect of over 50% in size
# 12-LOX inh = Primary qHTS assay for inhibitors of human arachidonate 12S-lipoxygenase (ALOX12): Round 2. Polyunsaturated fatty acid lipoxygenase ALOX12 (Homo sapiens), P18054. purified 12hLO, xylenol orange hydroperoxide absorbance. Potency, µM (titrated, usually from 108 µM), without a hit: top-dose activity change, negative = inhibition, usual class: inhibitors. hit rate 1.1% among 580,000; also: % is scaled to controls: 0 for no effect and ±100 for the full control effect
#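 Hydroperoxide product was detected by ferrous iron/xylenol orange as the 573 to 405 nm absorbance ratio. Arachidonic acid at 40 uM (final) was turned over for 30 min at room temperature by 150 nM human 12hLO, pH 7.0 Hepes buffer, after 15 min compound preincubation.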
# G9a inh = qHTS Assay for Inhibitors of Histone Lysine Methyltransferase G9a; G9a H3K9 monomethylation, AlphaScreen, 2 h; Potency, µM (top dose mostly 102 µM), for inactives: top-dose activity, negative = inhibition, most hits filed as inhibitors; hit rate 8.8% among 350,000; AID 504332, 2011; also: % is scaled to controls: 0 for no effect and ±100 for the full control effect; nearly all actives have a fitted effect of over 75% in size
#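 G9a (20 nM) preincubated 15 min RT with compounds, then 500 nM biotinylated H3K9 peptide and 20 uM SAM added; 2 h RT reaction. Monomethyl-H3K9 product detected by AlphaScreen with anti-H3K9me1 antibody, streptavidin donor and anti-rabbit IgG acceptor beads.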
# BAZ2B block = qHTS Assay for Inhibitors of BAZ2B. Bromodomain adjacent to zinc finger domain protein 2B (Homo sapiens), Q9UIF8. AlphaScreen BAZ2B-H3K14Ac peptide displacement. Potency, µM (highest dose often 114 µM), for inactives: at the top dose activity change, negative = inhibition, hits mostly inhibitors. hit rate 4.4% among 360,000. AID 504333, 2011; also: % is scaled to controls: 0 for no effect and ±100 for the full control effect; nearly all actives have a fitted effect of over 60% in size
#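 Inhibition is scored as reduced AlphaScreen emission. The BAZ2B/b-H3(5-23)K14Ac complex (50 nM each) in PBS pH 7.4, 0.01% Tween-20 meets compound (up to 110 uM) for 30 min at RT before bead addition.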
# HP1b binding inh = HTS for Inhibitors of HP1-beta Chromodomain Interactions with Methylated Histone Tails; Chromobox protein homolog 1 (Homo sapiens), P83916; hit rate 0.56% among 390,000; Potency, µM (highest dose often 114 µM), inactives show at the highest dose activity change, negative = inhibition, actives largely listed as inhibitors; AlphaScreen HP1-beta / biotin-H3K9me3 peptide binding; also: nearly all actives have a fitted effect of over 70% in size
#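 Compound inhibition of the preformed complex between 50 nM HP1-beta and 50 nM biotinylated H3K9me3 peptide was read by AlphaScreen. Buffer was PBS pH 7.4 with 0.01% Tween-20. Incubations ran 30 min at room temperature, with 10 ug/mL donor/acceptor beads.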
# Sfp inh = qHTS Assay for Inhibitors of Bacillus subtilis Sfp phosphopantetheinyl transferase (PPTase) | Biochemical Sfp PPTase activity, qHTS | Potency, µM, for the others: largest response in the series, negative = inhibition, actives largely listed as inhibitors | hit rate 3.5% among 310,000 | 4'-phosphopantetheinyl transferase ffp (Bacillus subtilis), Q9F4F7 | AID 1490, 2009;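 also: the enzyme is Sfp with the accession as filed and its product quenches rhodamine fluorescence; 0% = enzyme reaction without inhibitor and -100% = no enzyme wells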
#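 Buffer: 50 mM Hepes-Na pH 7.6, 10 mM MgCl2, 0.01% Nonidet P-40, 0.01% BSA. Enzyme 15 nM, pre-exposed to compound 15 min; substrates then added and fluorescence change tracked over 30 min.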
# Active calls of the source: *; ? = inconclusive; . = no result given; ! = a repeat was not active; [ ] = dose if it differs, or a comment. Shown are actives, neighbours in structure and some others; about 8.7% of the full set was active somewhere. Calls follow the shape of the dose curve; as a rule, active = well fitted curve in the direction sought with a large enough effect; inconclusive = small, poorly fitted or top-dose-only effect, or another doubt; inactive = no such curve, though single readings can be large; an effect the other way counts as inactive or inconclusive. Potency is read from the fitted curve at half-maximal effect.
SMILES,JMJD2A Tudor,12-LOX inh,G9a inh,BAZ2B block,HP1b binding inh,Sfp inh
O=C(NC(=S)Nc1ccccn1)c1ccco1,?,?,-7%,2%,22%,56µM*
CCOc1ccc(C(=O)NCC(=O)OCCCOC(=O)CNC(=O)c2ccc(OCC)cc2)cc1,-4%,-4%,42%,-1%,28%,6%
CN1CCc2c(n(CC(O)CNCc3ccccc3)c3ccccc23)C1=O (stereo not drawn),-10%,-21%,50µM*,-26%,35%,-14%
CCCCNC(=O)CSc1nc(-c2ccc(OC)cc2)cc(C(F)(F)F)n1,-5%,0%,-20%[59 µM],3%[57.1 µM],25%,.
Cc1ccccc1OCc1ccc(-c2nc(C#N)c(N(C)C)o2)o1,.,-65%,.,.,.,.
COc1ccc(N(C(=O)C23CC4CC(CC(C4)C2)C3)C2C=CS(=O)(=O)C2)cc1 (stereo not drawn),.,-2%,.,.,.,.
S=c1[nH]nc(COc2cccc(Cl)c2)n1Cc1ccccc1,-34%,-28%,-32%[12.7 µM],-19%,15%,13%
O=C(O)c1ccc(N/N=C2/CCSc3ccc(F)cc32)cc1,?,?,50µM*,?,-8%,12%
CCN(CC)S(=O)(=O)c1ccc(C(C)NCc2sccc2C)cc1 (stereo not drawn),.,-12%,.,.,.,.
CCOc1cc(C(=S)N2CCCC2)ccc1OCc1ccccc1,-20%,86%,1%,-30%,3%,15%
COc1ccc(OC)c(CNCc2cccn2-c2nnc(N3CCN(C)CC3)s2)c1,.,71%,.,.,.,.
CCc1cccc(NC(=O)CCS(=O)(=O)c2cc3c(cc2C)NC(=O)CO3)c1,-2%,24%,.,-4%,33%,7%
Cc1ccc2ccc(C(Nc3ccccc3)c3ccccc3)c(O)c2n1 (stereo not drawn),.,-14%,.,.,.,.
CCN(CC(=O)Nc1ccc(NC(C)=O)cc1)C(=O)/C=C/c1ccco1,-7%,-1%,50µM*,-22%,9%,.
CC(=O)O[C@@]12CO[C@@H]1C[C@H](O)[C@@]1(C)C(=O)[C@H](O)C3=C(C)[C@@H](OC(=O)[C@H](O)[C@@H](NC(=O)OC(C)(C)C)c4ccccc4)C[C@](O)([C@@H](OC(=O)c4ccccc4)[C@H]21)C3(C)C,.,.,17%[59 µM],-15%,.,8.9µM*
COc1ccccc1N1CCN(C(=O)c2cc(C(=O)N3CCN(c4ccccc4OC)CC3)cc([N+](=O)[O-])c2)CC1,-11%,-3%,.,?,18%,12%
Cc1ccc2[nH]c(=O)c(C(c3nnnn3C3CCCC3)N(Cc3cccnc3)Cc3ccco3)cc2c1 (stereo not drawn),?,?,-44%,-35%,0%,-12%
COc1cc(OC)c(C2C(C#N)=C(N)Oc3cc(C)n(CCCN4CCOCC4)c(=O)c32)cc1OC (stereo not drawn),-12%[57.1 µM],3%,-12%,0%,32%,32%
Cc1ccc(N/N=C/c2c(C)c(C#N)c(=O)n(C)c2O)cc1C,11µM*,-22%,0.79µM*,56µM*,-20%,13µM*
Cc1cccc(NC(=S)Nc2cccc(C(F)(F)F)c2)n1,-8%,?,7%[59 µM],-6%,53%,-7%
COc1ccc(N2C(=O)C3C(C2=O)C(C(=O)c2ccc(Cl)cc2)N2CCCC32)cc1 (stereo not drawn),?,?,?,?,?,28µM*
Cn1c(O)c(N=NC(=O)c2cc(-c3cccs3)nc3ccccc23)c2ccccc21,?,0%,-17%[59 µM],-11%,1%,2%
COCCNC(=O)[C@@H]1C[C@H](Oc2ccccc2)CN1S(=O)(=O)c1c(C)noc1C,.,27%,.,.,.,.
Cc1c(C(=O)N(Cc2cccc(OCC3CCOC3)c2)Cc2ccccn2)[nH]c2ccc(Cl)cc12 (stereo not drawn),.,31%,.,.,.,.
COc1ccccc1C1/C(=C(\O)c2ccc3c(c2)OCCO3)C(=O)C(=O)N1Cc1cccnc1 (stereo not drawn),50µM*,-18%,?,?,1%[57 µM],4%
SMILES,JMJD2A Tudor,12-LOX inh,G9a inh,BAZ2B block,HP1b binding inh,Sfp inh
CC(C)(C)CCN1CC(Oc2cccc(C(=O)N3CCOCC3)c2)C1,.,22µM*,.,.,.,.
CN(C)CC(C)(C)CNC(=O)C1CCN(CCCc2ccccc2)CC1,56µM*,?,?,-10%,-15%,1%
CCOC1CCNCC1,.,35%,.,.,.,.
Cc1ccc(N2CC(C(=O)Nc3nnc(SCC(N)=O)s3)CC2=O)cc1 (stereo not drawn),-15%,1%,40µM*,-8%,38%,0%
O=[N+]([O-])c1cccc2c(Cl)ccnc12,0%,-3%,.,-39%,26%,79µM*
CC1(c2ccc([N+](=O)[O-])cc2)Nc2ccccc2S1 (stereo not drawn),40µM*,?,28µM*,13µM*,?,50µM*
O=C(Nn1c(-c2ccc(Br)cc2)nc2ccccc2c1=O)c1cccnc1,35µM*,-18%,-43%,.,-11%,23%
O=C(c1ccccc1F)N1CCn2c(nnc2[C@@H]2C[C@@H](O)CN2Cc2cccnc2)C1,.,1%,.,.,.,.
CCOC(=O)CCNC(C)C1COc2ccccc2O1 (stereo not drawn),2.8µM*,?,2.2µM*,-100%,2%,-25%
Cc1ccc(C)c(C(=O)N2CCN(c3cc(-c4ccccc4)[nH]n3)CC2)c1,.,64%,.,.,.,.
COc1ccc(NC(=S)Nc2cccc3cnccc23)cc1,-33%,?,25µM*,-37%,-19%,?
O=c1[nH]ccc2c(O)cccc12,-18%,12%,25µM*!,.,4%,.
CCOC(=O)N1CCN(c2c(NCCCN(CC)c3cccc(C)c3)c(=O)c2=O)CC1,-24%,0%,14µM*,1%,-17%,-2%
O=C(N/N=C/c1cccnc1)c1cccc(NC(=O)c2cccc(Br)c2)c1,4%,-5%,9%[59 µM],10%,25%,0%
CCOC(=O)CSC1=C(C#N)C(c2ccccc2C)C2=C(CCCC2=O)N1 (stereo not drawn),6%,?,?,-21%,68%,14µM*
N#Cc1sc2nc(-c3cccs3)cc(-c3ccc(Cl)cc3)c2c1N,64%,?,122%,76%[57.1 µM],108%,-1%
CN(C)C[C@@H]1CN(S(C)(=O)=O)C[C@H]1NC(=O)c1cncn1C,.,41%,.,.,.,.
CCc1ccc(NC(=O)CS(=O)CC(=O)Nc2ccc(N3CCOCC3)cc2)cc1 (stereo not drawn),40µM*,-16%,50µM*,79µM*,4%,7%
Cc1ccc(Nc2nc(N)nc(CN3CCN(C(=O)c4ccco4)CC3)n2)cc1Cl,?,-13%,50µM*,-80%,-1%,-10%
COc1ccc2cc(C(=O)NCc3cccnc3-n3cccn3)c(C)nc2c1,.,9%,.,.,.,.
CNC(=O)c1ccc(-c2sc3nc(N4CCOCC4)c4c(c3c2N)CCCC4)o1,?,?,?,?,42%,-28%

# Assay outcomes (PubChem BioAssay)
